Assay [1] concerns the target human Retinoid X Receptor beta (RXRb), RXRB (gene 6257) (UniProt P28702). Description: ATG_RXRb_TRANS: Attagene TRANS-FACTORIAL HepG2 Assay for human Retinoid X Receptor beta (RXRb) (AID 2283013; active = hit-call score of the fitted dose curve at least 0.9, where 1 is the maximum). A digest of the protocol: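 Read-out: reporter mRNA induction via RT-PCR plus capillary electrophoresis fluorescence, analysed as signal increase relative to DMSO. Cells were human HepG2, transiently transfected with GAL4-UAS reporter constructs and chimeric receptor-Gal4 fusions, dosed for 24 h.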

For assay [2], the target named is human Thyroid Receptor alpha (THRa1), THRA (gene 7067) (UniProt P10827). Put plainly: ATG_THRa1_TRANS: Attagene TRANS-FACTORIAL HepG2 Assay for human Thyroid Receptor alpha (THRa1) (AID 2283014; active = hit-call score of the fitted dose curve at least 0.9, where 1 is the maximum). In a few lines:
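HepG2 cells transiently transfected with multiplexed GAL4-UAS reporter units for exogenous chimeric THRa1-Gal4; reporter mRNA measured 24 h after dosing by RT-PCR, 6-FAM labelling, HpaI digestion and capillary electrophoresis. Gain-of-signal fitted versus DMSO baseline.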

Read-out in assay [3]: E-selectin (Homo sapiens) (UniProt P16581)
Put plainly: BSK_3C_Eselectin: BioMAP Diversity Plus: 3C Assay for Eselectin Biomarker Activity (AID 2283015).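 As to outcome: cell surface E-selectin protein quantified by ELISA 24 h after dosing.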 To be noted: primary human endothelial cells (HUVEC); actives raise or lower the signal. A digest of the protocol:
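Primary human umbilical vein endothelial cells (3C system) were dosed with chemical and cell-surface E-selectin measured by ELISA 24 h later. Bidirectional curve fitting used DMSO as negative control and baseline.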

Read-out in assay [4]: Interleukin-1 alpha (IL1a), IL1A (gene 3552)
Put plainly: BSK_BE3C_IL1a: BioMAP Diversity Plus: BE3C Assay for Interleukin-1 alpha (IL1a) Biomarker Activity (AID 2283016). To be noted: primary human bronchial epithelial cells; actives raise or lower the signal. In a few lines: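 ELISA read-out of IL-1a from human lung bronchial epithelial primary cells, 24 h post-dose. Gain or loss of signal fitted relative to DMSO negative control.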

Read-out in assay [5]: Monocyte Chemoattractant Protein-1 (MCP1), CCL2 (gene 6347)
Description: BSK_3C_MCP1: BioMAP Diversity Plus: 3C Assay for Monocyte Chemoattractant Protein-1 (MCP1) Biomarker Activity (AID 2283017). As to conditions: primary human endothelial cells (HUVEC); actives raise or lower the signal. A digest of the protocol: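 Primary human umbilical vein endothelial cells (3C system) were exposed to test chemical for 24 h, after which MCP-1 was quantified by ELISA. Activity was fitted bidirectionally against DMSO as negative control and baseline.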

Read-out in assay [6]: Monocyte Chemoattractant Protein-1 (MCP1), CCL2 (gene 6347)
Put plainly: BSK_4H_MCP1: BioMAP Diversity Plus: 4H Assay for Monocyte Chemoattractant Protein-1 (MCP1) Biomarker Activity (AID 2283018). As to conditions: primary human endothelial cells (HUVEC); actives raise or lower the signal. In a few lines:
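HUVEC primary cells, 24 h post-dose, MCP-1 by ELISA. Gain or loss of signal fitted bidirectionally vs DMSO baseline. Cytotoxicity: SRB stain (0.1% after 10% TCA fixation), read 560 nm, parallel cultures.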

Read-out in assay [7]: Human Leukocyte Antigen - DR isotype (HLADR), HLA-DRA (gene 3122)
Description: BSK_3C_HLADR: BioMAP Diversity Plus: 3C Assay for Human Leukocyte Antigen - DR isotype (HLADR) Biomarker Activity (AID 2283019).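 As to outcome: ELISA of cell-surface HLA-DR on HUVEC 24 h after dosing.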 As to conditions: primary human endothelial cells (HUVEC); actives raise or lower the signal. In a few lines:
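Primary human umbilical vein endothelial cells (3C system) were dosed with compound and cell-surface HLA-DR was quantified by ELISA at 24 h. Activity was fitted bidirectionally against DMSO as negative control and baseline.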

Read-out in assay [8]: Interleukin-8 (IL8), CXCL8 (gene 3576)
Description: BSK_3C_IL8: BioMAP Diversity Plus: 3C Assay for Interleukin-8 (IL8) Biomarker Activity (AID 2283020). To be noted: primary human endothelial cells (HUVEC); actives raise or lower the signal. In a few lines: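 HUVEC, 3C stimulation; 24 h compound exposure; IL-8 read by ELISA; gain or loss of signal fitted relative to DMSO control.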

Read-out in assay [9]: Monokine induced gamma interferon (MIG), CXCL9 (gene 4283)
Description: BSK_3C_MIG: BioMAP Diversity Plus: 3C Assay for Monokine induced gamma interferon (MIG) Biomarker Activity (AID 2283021).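 As to AC50: MIG protein level measured by immunoassay in the treated endothelial cultures.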 As to conditions: primary human endothelial cells (HUVEC); actives raise or lower the signal. A digest of the protocol: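 HUVEC, 3C system; 24 h chemical exposure; MIG by ELISA; bidirectional fit vs DMSO baseline.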

Assay [10] addresses human Vitamin D Receptor (VDR), VDR (gene 7421) (UniProt P11473). Put plainly: ATG_VDR_TRANS: Attagene TRANS-FACTORIAL HepG2 Assay for human Vitamin D Receptor (VDR) (AID 2283022; active = hit-call score of the fitted dose curve at least 0.9, where 1 is the maximum). A digest of the protocol: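 HepG2 cells were transiently transfected with multiple GAL4-UAS reporter units, so signal reflects exogenous chimeric receptor-Gal4 activity. After 24 h compound exposure, reporter mRNA was measured by RT-PCR, fluorescent labelling and capillary electrophoresis, fitted for gain of signal versus DMSO.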

Records with an inconclusive call do not appear. Activity calls are given as the source filed them. The calls were made as follows, unless noted: active = hit-call score of the fitted dose curve at least 0.9, where 1 is the maximum; inactive = score below 0.9.

Sequence of human Thyroid Receptor alpha (THRa1), THRA (gene 7067) (P10827 whole entry, looked up, the tested form may be a part): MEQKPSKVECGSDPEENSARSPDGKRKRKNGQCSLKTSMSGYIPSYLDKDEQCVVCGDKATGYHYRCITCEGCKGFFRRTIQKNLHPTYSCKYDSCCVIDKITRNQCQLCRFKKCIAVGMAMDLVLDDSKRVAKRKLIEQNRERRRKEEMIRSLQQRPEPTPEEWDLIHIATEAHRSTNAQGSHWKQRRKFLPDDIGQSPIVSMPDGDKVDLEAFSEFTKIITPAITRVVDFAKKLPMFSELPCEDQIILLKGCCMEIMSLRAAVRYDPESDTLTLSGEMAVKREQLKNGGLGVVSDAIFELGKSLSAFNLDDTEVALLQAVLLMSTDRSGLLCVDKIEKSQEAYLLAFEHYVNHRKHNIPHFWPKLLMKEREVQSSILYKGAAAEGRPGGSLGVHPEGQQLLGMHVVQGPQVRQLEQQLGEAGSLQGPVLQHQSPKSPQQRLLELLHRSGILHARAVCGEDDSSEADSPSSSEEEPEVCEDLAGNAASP
Sequence of human Retinoid X Receptor beta (RXRb), RXRB (gene 6257) (P28702 whole entry, looked up, the tested form may be a part): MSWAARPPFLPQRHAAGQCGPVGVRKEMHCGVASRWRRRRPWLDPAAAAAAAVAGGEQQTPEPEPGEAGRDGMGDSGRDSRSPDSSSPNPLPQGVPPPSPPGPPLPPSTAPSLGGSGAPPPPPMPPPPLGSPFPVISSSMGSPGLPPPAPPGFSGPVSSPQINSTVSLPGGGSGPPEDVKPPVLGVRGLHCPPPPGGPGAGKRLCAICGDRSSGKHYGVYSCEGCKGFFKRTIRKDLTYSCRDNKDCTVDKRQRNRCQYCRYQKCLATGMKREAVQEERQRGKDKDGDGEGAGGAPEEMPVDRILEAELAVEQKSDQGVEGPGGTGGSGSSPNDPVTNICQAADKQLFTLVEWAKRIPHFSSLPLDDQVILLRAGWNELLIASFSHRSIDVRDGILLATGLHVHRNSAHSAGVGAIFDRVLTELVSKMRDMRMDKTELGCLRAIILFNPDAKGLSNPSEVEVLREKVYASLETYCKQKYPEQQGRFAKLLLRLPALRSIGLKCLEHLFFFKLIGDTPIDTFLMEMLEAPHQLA
Sequence of E-selectin (Homo sapiens) (P16581 whole entry, looked up): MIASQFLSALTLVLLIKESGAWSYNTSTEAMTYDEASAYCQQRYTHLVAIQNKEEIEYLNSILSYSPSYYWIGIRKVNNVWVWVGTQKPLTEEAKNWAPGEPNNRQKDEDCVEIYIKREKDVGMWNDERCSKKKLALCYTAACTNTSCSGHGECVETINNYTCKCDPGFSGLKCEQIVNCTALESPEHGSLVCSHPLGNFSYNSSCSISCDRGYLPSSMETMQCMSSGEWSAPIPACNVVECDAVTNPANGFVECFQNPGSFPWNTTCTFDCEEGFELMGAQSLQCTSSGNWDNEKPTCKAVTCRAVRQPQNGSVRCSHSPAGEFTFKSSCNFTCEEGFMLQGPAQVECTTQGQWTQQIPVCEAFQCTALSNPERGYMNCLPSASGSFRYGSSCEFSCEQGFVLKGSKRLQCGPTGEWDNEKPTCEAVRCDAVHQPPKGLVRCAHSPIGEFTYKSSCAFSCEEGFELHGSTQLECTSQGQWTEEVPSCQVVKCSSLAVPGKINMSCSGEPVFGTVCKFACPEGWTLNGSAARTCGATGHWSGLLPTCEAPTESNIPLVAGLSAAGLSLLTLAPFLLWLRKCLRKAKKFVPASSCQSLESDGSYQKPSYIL
Sequence of human Vitamin D Receptor (VDR), VDR (gene 7421) (P11473 whole entry, looked up, the tested form may be a part): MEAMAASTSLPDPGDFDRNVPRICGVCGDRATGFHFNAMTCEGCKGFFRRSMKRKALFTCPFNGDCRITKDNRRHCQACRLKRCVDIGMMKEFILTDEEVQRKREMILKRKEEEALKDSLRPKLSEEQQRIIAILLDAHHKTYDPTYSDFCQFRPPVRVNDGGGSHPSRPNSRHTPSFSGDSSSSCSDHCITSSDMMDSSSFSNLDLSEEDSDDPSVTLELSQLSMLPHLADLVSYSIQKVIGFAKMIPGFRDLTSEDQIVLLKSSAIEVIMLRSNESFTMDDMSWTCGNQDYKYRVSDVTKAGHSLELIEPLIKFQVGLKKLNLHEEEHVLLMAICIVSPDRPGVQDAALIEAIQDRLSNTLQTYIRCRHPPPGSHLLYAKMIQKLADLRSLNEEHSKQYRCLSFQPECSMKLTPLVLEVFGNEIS

Consider `C1N2CN3CN1CN(C2)C3`, for which the call in assay [1], in assay [2], in assay [3], in [4], in [5] and in assay [6] was inactive. Also, the result in assay [7], in assay [8], in assay [9] and in [10] was inactive.
On to `CCOC(=O)CC(CC(=O)OCC)(OC(C)=O)C(=O)OCC`, for which the outcome in assay [1], in [2], in [3], in [4], in [5] and in assay [6] was inactive. The outcome in assay [7], in [8], in [9] and in assay [10] was inactive.
For the compound `CCCCC(CC)COC(=O)CCCCCCCCC(=O)OCC(CC)CCCC` (stereo not drawn), the compound was called inactive in [1], in [3], in assay [4], in assay [5], in assay [6] and in [7]. Besides, the result in [8] and in [9] was inactive.
On to `O=C(O)c1cccc(Oc2ccccc2)c1`, for which the compound was called inactive in assay [1], in assay [2], in assay [4], in assay [5], in [6] and in [7]. For the same compound, the result in assay [8], in [9] and in [10] was inactive.
For `CC(=O)OCCC(C)C`, the compound was classed as inactive in [1], in assay [3], in assay [4], in [5], in assay [6] and in [7]. Also, the result in assay [8] and in assay [9] was inactive.
As to `CCCN(C1CCN(C(=O)C2CCNCC2)CC1)[C@@H]1CCc2ccc(OC)cc2C1`, the outcome in assay [1], in assay [2], in [3], in [4], in assay [5] and in assay [6] was inactive. Besides, the outcome in [7], in assay [8], in [9] and in [10] was inactive.
Take `CCOC(=O)COc1ccc2c(c1)CC(NCC(O)c1cccc(Cl)c1)CC2` (stereo not drawn): the compound was classed as inactive in assay [1], in assay [2] and in assay [4]. In addition, the half-maximal activity concentration (AC50) (usually the midpoint of the concentration-response curve, whichever way the signal moves) was 31.4 µM (active) in assay [3]; 33.6 µM (active) in assay [5]; 28.2 µM (active) in [6]; 27.6 µM (active) in assay [7]; 32.1 µM (active) in assay [8]; 28.3 µM (active) in assay [9].
For the compound `Oc1ccc2c(c1)-c1ccccc1C2`, the AC50 in [1] was 26.2 µM (active). The compound was classed as inactive in [2], in assay [4], in [5], in assay [6], in assay [7] and in assay [8]. The outcome in [9] and in assay [10] was inactive.
On to `CC1(C)C(=O)N(Br)C(=O)N1Br`, for which the call in assay [1], in assay [3], in [4], in [5], in assay [6] and in assay [7] was inactive. The result in assay [8], in [9] and in assay [10] was inactive.
For the compound `CC[C@H](C)C(=O)O[C@H]1C[C@@H](C)C=C2C=C[C@H](C)[C@H](CC[C@@H]3C[C@@H](O)CC(=O)O3)[C@H]21`, the result in assay [1], in [9] and in [10] was inactive. Moreover, the half-maximal activity concentration (AC50) in assay [3] was 31.6 µM (active); in [4], 33.6 µM (active); in [5], 24 µM (active); in assay [6], 1.98 µM (active); in assay [7], 31.5 µM (active); in [8], 25.5 µM (active).
On to `COc1ccc(-n2nc(C(F)F)cc2-c2ccc(S(C)=O)cc2)cc1` (stereo not drawn), for which the compound was called inactive in assay [1], in [3], in [4], in assay [5], in assay [6] and in assay [7]. The result in [8], in [9] and in assay [10] was inactive.
Take `COc1ccc2sc(C(=O)Nc3nnn[nH]3)c(OC(C)C)c2c1`: the compound was called inactive in assay [1] and in assay [10]. The half-maximal activity concentration (AC50) was 19.9 µM (active) in assay [3]; 12.2 µM (active) in [4]; 12.3 µM (active) in assay [5]; 26.9 µM (active) in assay [6]; 7.28 µM (active) in [7]; 17.9 µM (active) in assay [8]. The concentration at half-maximal activity (AC50) in assay [9] is 16.1 µM (active).
Consider `O=C(CCCCCCCCc1cccnc1)N1CCC(C=C(c2ccccc2)c2ccccc2)CC1`, for which the compound was classed as inactive in assay [1]. The AC50 is 19.4 µM (active) in assay [3]; 27.3 µM (active) in [4]; 8.66 µM (active) in assay [5]; 5.75 µM (active) in [6]; 6.54 µM (active) in assay [7]; 8.66 µM (active) in assay [8]. Moreover, the AC50 in assay [9] was 14.2 µM (active); in assay [10], 100 µM (active).
As for `CC(C)c1cccc(C(C)C)c1N1C(=O)c2ccc(O)cc2C1=O`, the outcome in assay [1], in [5], in assay [9] and in assay [10] was inactive. Moreover, the AC50 in assay [3] was 36.5 µM (active); in assay [4], 20 µM (active); in [6] it was 4.76 µM (active); in assay [7] it was 8.36 µM (active); in [8], 4.86 µM (active).
Turning to `C1=CCCC=CCCC=CCC1`, the concentration at half-maximal activity (AC50) in assay [1] is 63.5 µM (active). Moreover, the outcome in assay [4], in assay [5], in [6], in assay [7], in [8] and in assay [9] was inactive.
For `CC(C)CCCCCCCOC(=O)CCCCC(=O)OCCCCCCCC(C)C`, the AC50 in assay [1] is 100 µM (active). The result in [4], in [5], in [6], in assay [7], in [8] and in [9] was inactive. The call in [10] was inactive.
As for `O=c1n(CC2CO2)c(=O)n(CC2CO2)c(=O)n1CC1CO1` (stereo not drawn), the compound was classed as inactive in [2], in assay [4], in assay [6], in assay [9] and in assay [10]. For the same compound, the AC50 was 16.1 µM (active) in assay [3], 20 µM (active) in assay [5], 21.5 µM (active) in assay [7] and 13.2 µM (active) in assay [8].
`CCCCCCc1ccc(O)cc1O`: the half-maximal activity concentration (AC50) in assay [1] is 24.2 µM (active); in assay [3], 30.8 µM (active); in assay [4], 33 µM (active); in [5] it was 32.5 µM (active); in assay [6], 16.2 µM (active); in [7] it was 39 µM (active). Moreover, the AC50 in assay [8] is 32.4 µM (active); in assay [9], 3.97 µM (active). In addition, in assay [10], the result was inactive.
In the case of `COCCOc1cc2cc(C(=O)NC3CCN(C(C)C)CC3)n(CC(=O)Nc3ccc(Cl)cn3)c2cn1`, the call in assay [1], in assay [4], in assay [5], in [6], in assay [7] and in assay [8] was inactive. For the same compound, the outcome in [9] was inactive.
In the case of `CCCC(=O)OCC`, the result in [1], in assay [3], in assay [4], in [5], in assay [6] and in assay [7] was inactive. The result in assay [8], in [9] and in [10] was inactive.
`CC(C)CCCCCCOC(=O)c1ccc(C(=O)OCCCCCCC(C)C)c(C(=O)OCCCCCCC(C)C)c1`: the concentration at half-maximal activity (AC50) in [1] was 63.2 µM (active). Moreover, the outcome in assay [4], in assay [5], in assay [6], in [7], in [8] and in assay [9] was inactive.

The values are drawn from PubChem BioAssay (EPA / NIEHS).
